Measurements taken from the supplement of paper PMC8253809.
Where “and” joins values, the source holds several entries; their conditions need not be identical. Identical values can stand only once.

How the values were obtained:
Assay in all cases: growth inhibition (% activity, log2 RLU normalised to DMSO / staurosporine); higher = more growth inhibition
Conditions in all cases: 33 µM
[1] = system: DIPGX29 (H3.3 K27M diffuse intrinsic pontine glioma line)
Outline: (§1)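 Cells (pHGG lines and H9-derived neural stem cells) were plated on Geltrex-coated 384-well plates and exposed to approved drugs at a single final concentration of about 33 μM, in triplicate, for 7 days at 37 °C, 5% CO2. Log2-transformed CellTiter-Glo luminescence was normalised per plate to % activity between solvent and positive control wells, and the growth-inhibition value is the median over replicates.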

[2] = system: DIPGX37 (H3.3 K27M diffuse intrinsic pontine glioma line)
Outline: as §1

[3] = system: DIPGX7 (H3.3 K27M diffuse intrinsic pontine glioma line)
Outline: as §1

[4] = system: DIPGX9 (diffuse intrinsic pontine glioma line)
Outline: as §1

[5] = system: HGGX39 (paediatric high-grade glioma line)
Outline: as §1

[6] = system: HGGX6 (H3.3 G34R paediatric high-grade glioma line)
Outline: as §1

[7] = system: HNSC
Outline: as §1

[8] = system: SUDIPGIV (diffuse intrinsic pontine glioma line)
Outline: as §1

[9] = system: SUDIPGVI (diffuse intrinsic pontine glioma line)
Outline: as §1

[10] = system: SUDIPGXIII (diffuse intrinsic pontine glioma line)
Outline: as §1

Compound	growth inhibition [1]	growth inhibition [2]	growth inhibition [3]	growth inhibition [4]	growth inhibition [5]	growth inhibition [6]	growth inhibition [7]	growth inhibition [8]	growth inhibition [9]	growth inhibition [10]
CCCN[C@H]1CCc2nc(N)sc2C1	-1.19% and -0.0554%	-0.814% and -5.15%	-0.691% and -0.331%	-0.203% and -1.15%	-0.555% and -2.37%	3.71% and 0.0769%	-2.69% and 0.0733%	-0.717% and -1.61%	-0.616% and -4.53%	-6.77% and -0.361%
Nc1ccn([C@@H]2O[C@H](CO)[C@@H](O)C2(F)F)c(=O)n1	16.7% and 17.4%	13.6% and 13%	16.9% and 16.6%	20.2%	20.4% and 20%	13.5% and 14.1%	52.4% and 59.5%	41.6% and 46%	4.24% and 4.14%	9.89% and 11.3%
NC(=O)OCC(COC(N)=O)c1ccccc1	1.09%	2.98%	1.52%	0.912%	0.666%	0.329%	2.74%	0.15%	2.19%	1.32%
CCS(=O)(=O)CCn1c([N+](=O)[O-])cnc1C	-0.456%	1.05%	-1.24%	-0.171%	-0.367%	-1.57%	-1.98%	-0.809%	-3.73%	0.464%
O=C(O)/C=C/c1ccc(Cn2ccnc2)cc1	-4.29% and 0.0234%	-1.97% and 1.55%	-2.07% and 1.39%	-1.94% and 0.49%	-2.45% and 1.57%	-3.87% and 2.09%	1.95% and -1.58%	-2.48% and 0.0369%	-6.52% and 1.83%	-0.879% and -16.2%
O=C([O-])CC(O)(CC(=O)[O-])C(=O)[O-].O=C([O-])CC(O)(CC(=O)[O-])C(=O)[O-].[Bi+3].[K+].[K+].[K+].[K+].[K+]	-1.08%	-0.559%	-0.17%	0.156%	-0.856%	0.952%	-0.691%	-1.2%	-0.266%	-15.3%
CC(CCc1ccc(O)cc1)NCC(O)c1ccc(O)cc1 (stereo not given)	-1.35%	0.666%	-1%	0.398%	3.25%	-2.19%	5.04%	2.35%	2.3%	0.356%
CCN(CC)CC(=O)Nc1c(C)cccc1C	1.31%	0.211%	2.14%	1.09%	2.87%	0.583%	1.55%	0.232%	2.37%	1.3%
C=C[C@]1(C)C[C@@H](OC(=O)CSC(C)(C)CNC(=O)[C@H](N)C(C)C)[C@]2(C)[C@H](C)CC[C@]3(CCC(=O)[C@H]32)[C@@H](C)[C@@H]1O	2.79%	0.213%	4.74%	1.8%	20.9%	4.36%	15.7%	29.9%	1.61%	46.4%
Fc1ccc([C@@H]2CCNC[C@H]2COc2ccc3c(c2)OCO3)cc1	1.88%	0.828%	1.44%	-0.123%	-1.48%	0.754%	54.9%	-0.812%	-0.542%	1.2%
Cc1ccc(-n2[nH]c(C)c(N=Nc3cccc(-c4cccc(C(=O)O)c4)c3O)c2=O)cc1C	-2.95%	-1.98%	0.213%	-1.59%	-1.34%	-2.27%	13.7%	-2.64%	-2.5%	1.95%
CCC(=O)NCC[C@@H]1CCc2ccc3c(c21)CCO3	-0.665%	-0.134%	1.26%	0.325%	1.29%	-0.174%	3.01%	0.00903%	1.36%	0.726%
COC(=O)Nc1nc2cc(Sc3ccccc3)ccc2[nH]1	6.86%	10.3%	8.12%	9.42%	10.7%	10.1%	77%	10.8%	4.78%	3.48%
O=S(=O)(O)NC1CCCCC1	0.811%	0.93%	1.03%	0.594%	2.81%	1.56%	0.385%	0.0436%	0.0298%	-1.99%
C[N+](C)(C)CCCCCC[N+](C)(C)C	-5.28%	-1.26%	0.491%	-2.94%	-1.88%	-5.38%	11.7%	-2.32%	-9.56%	0.369%
COc1cc2ncnc(Nc3ccc(F)c(Cl)c3)c2cc1OCCCN1CCOCC1	3.09%	-0.0268%	1.03%	-0.279%	1.46%	4.13%	-1.23%	-5.34%	-6.03%	0.759%
NCC[C@H](O)C(=O)N[C@@H]1C[C@H](N)[C@@H](O[C@H]2O[C@H](CN)[C@@H](O)[C@H](O)[C@H]2O)[C@H](O)[C@H]1O[C@H]1O[C@H](CO)[C@@H](O)[C@H](N)[C@H]1O	-1.74% and 1.77%	-1.47% and 4.24%	-2.3% and 3.01%	-2.19% and 1.75%	-0.158% and 4.96%	-2.78% and 2.92%	-1.9% and 2.1%	-1.35% and 2.18%	-1.89% and 2.2%	-0.125% and 0.203%
Cc1nc2n(c(=O)c1CCN1CCC(c3noc4cc(F)ccc34)CC1)CCCC2O (stereo not given)	-0.21%	-0.0675%	0.542%	0.251%	1.52%	-1.12%	23.4%	2.36%	-0.7%	-0.0722%
COc1cc2nc(N(C)CCCNC(=O)C3CCCO3)nc(N)c2cc1OC (stereo not given)	0.0156%	1.16%	-0.0243%	0.217%	-0.734%	1.08%	-0.343%	-0.994%	1.28%	1.78%
CCN(Cc1ccncc1)C(=O)C(CO)c1ccccc1 (stereo not given)	-2.54%	-1.96%	-1.34%	-0.78%	-1.19%	0.149%	-4.87%	-1.01%	-0.507%	-1.24%
CCc1c2c(nc3ccc(OC(=O)N4CCC(N5CCCCC5)CC4)cc13)-c1cc3c(c(=O)n1C2)COC(=O)[C@]3(O)CC	6.04% and 11.2%	2.87% and 1.26%	5% and 16.3%	7.83% and 32.1%	13.7% and 30.1%	7.49% and 10.4%	55.3% and 54.4%	49.3% and 46.9%	1.04% and 3.21%	-12% and 3.28%

Compound	growth inhibition [1]	growth inhibition [2]	growth inhibition [3]	growth inhibition [4]	growth inhibition [5]	growth inhibition [6]	growth inhibition [7]	growth inhibition [8]	growth inhibition [9]	growth inhibition [10]
CN(C)/N=N/c1[nH]cnc1C(N)=O	5.71%	3.55%	2.2%	3.08%	9.03%	7.4%	4.41%	12.8%	2.55%	0.947%
CCN1CCCC1CNC(=O)c1cc(S(=O)(=O)CC)c(N)cc1OC (stereo not given)	2.92%	-2.18%	2.4%	-0.361%	1.17%	-1.1%	0.824%	2.02%	-8.92%	-0.464%
Clc1ccc2c(c1)CCc1cccnc1C2=C1CCNCC1	-4.02%	-0.355%	-2.28%	-0.408%	0.308%	-1.66%	0.109%	-0.876%	-0.303%	0.814%
CCCC(=O)[O-].[Na+]	-1.17%	-2.44%	-0.966%	0.792%	0.723%	0.649%	-2.84%	-1.12%	0.269%	0.879%
O=c1[nH]c(=O)n([C@H]2C[C@H](O)[C@@H](CO)O2)cc1F	18.6%	6.96%	12.8%	10.7%	10.9%	14.3%	67.3%	26.2%	4.66%	6.72%
CN1CC(=O)NC1=N	1.19%	-0.026%	4.55%	2.89%	6.17%	2.06%	10.1%	2.65%	3.88%	1.35%
CC(=O)Nc1ccccc1	-2.81%	-0.334%	-1.79%	-2.39%	-2.41%	-0.159%	-3.95%	-0.657%	-5.47%	0.153%
CC(C)(C)c1nc(-c2cccc(NS(=O)(=O)c3c(F)cccc3F)c2F)c(-c2ccnc(N)n2)s1	0.794%	4.39%	2.8%	1.94%	5.46%	4.05%	22.9%	-0.469%	-1.37%	-0.13%
CN1CCN2c3ccccc3Cc3ccccc3C2C1 (stereo not given)	1.33%	-0.487%	0.702%	-0.0886%	2.14%	-2.26%	2.01%	-0.203%	-0.707%	-2.33%
CCN(CCCc1ccccc1)CCCc1ccccc1	2.04%	0.545%	5.69%	0.438%	7.1%	5.46%	4.87%	0.248%	-1.23%	-0.1%
O=C(N/N=C/c1ccc([N+](=O)[O-])o1)c1ccc(O)cc1	6.1%	2.69%	4.79%	5.76%	11%	4.58%	17.4%	18.5%	13.9%	2.98%
CCc1cc2c(cc1CC)CC(NC[C@H](O)c1ccc(O)c3[nH]c(=O)ccc13)C2	-0.957%	-0.915%	0.341%	-1.43%	0.343%	-1.65%	23.5%	1.53%	-4.28%	0.665%
NNC(=O)c1ccncc1.Nc1ccc(C(=O)O)c(O)c1	0.532%	2.72%	1.7%	2.6%	2.23%	1.63%	-0.818%	0.972%	3.47%	-1.36%
CC(C)(C)c1ccc(C(O)CCCN2CCC(C(O)(c3ccccc3)c3ccccc3)CC2)cc1 (stereo not given)	-0.594%	-0.074%	0.488%	0.591%	2.84%	1.58%	0.144%	-0.418%	-2.2%	-0.826%
CCCCC[C@H](O)/C=C/[C@H]1[C@H](O)CC(=O)[C@@H]1CCCCCCC(=O)O	1.8%	0.835%	1.87%	1.68%	3.82%	4.44%	0.983%	2.69%	1.52%	0.878%
CCC(=O)OCC(=O)[C@@]1(OC(=O)CC)[C@@H](C)C[C@H]2[C@@H]3CCC4=CC(=O)C=C[C@]4(C)[C@@]3(F)[C@@H](O)C[C@@]21C	0.0157%	2.23%	0.0573%	4.05%	3.08%	1.77%	-4.87%	-0.108%	0.781%	1.98%
CNCCC(Oc1ccc(C(F)(F)F)cc1)c1ccccc1 (stereo not given)	8.11%	2.62%	1.4%	0.851%	2.21%	0.48%	1.75%	1.62%	0.57%	2.42%
CS(=O)(=O)c1ccc(C2=C(c3ccccc3)C(=O)OC2)cc1	-1.33%	-0.751%	-1.9%	-1.51%	-1.94%	-2.78%	-3.76%	-4.83%	-0.628%	0.203%
CCC(=O)O[C@]1(C(=O)CCl)[C@@H](C)C[C@H]2[C@@H]3CCC4=CC(=O)C=C[C@]4(C)[C@@]3(F)[C@@H](O)C[C@@]21C	2.76%	3.09%	1.96%	5.92%	8.62%	1.59%	10.2%	6.72%	2.14%	2.24%
CCCCCCNC(=O)n1cc(F)c(=O)[nH]c1=O	5.51%	0.97%	4.27%	14%	6.44%	9.38%	24.6%	11.2%	3.57%	2.43%
CCN(CC)CCOC(=O)C(c1ccccc1)c1ccccc1	3.33%	2.41%	3.35%	1.46%	2.96%	2.47%	6.35%	0.181%	3%	-1.28%
